# In the supplement of paper PMC6953052:
# Where a name gives a salt, the structure may show the parent alone. Over roughly 1,700 compounds, “fraction of GFP-LC3-positive cells (≥5 vesicles/cell)” has its median near 0.058; the highest 2% begin near 0.59. Many of the other results were omitted from the sample, so the highest values are more common in it than they were.
# Tested on: CbCln3 +/+ GFP-LC3 cerebellar neuronal cells
# Test: fraction of GFP-LC3-positive cells (≥5 vesicles/cell); higher = more autophagosome accumulation
# How it was run: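 Compound (~50 nL in DMSO) was pin-transferred in duplicate onto wild-type or mutant CbCln3 cerebellar cells stably expressing GFP-LC3, seeded at 2 × 10^3/well in 384-well plates, for 24 h at 33 °C. After fixation in 3.2% PFA, three fields per well were imaged at 10×. The value reported is the duplicate average of the fraction of cells meeting a vesicle-count threshold, with CellProfiler counting GFP-LC3 vesicles per cell and out-of-focus images excluded. Cells met the threshold at 5 or more vesicles.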
row,Structure (SMILES),fraction of GFP-LC3-positive cells
1,N#CC(C#N)=Cc1cc(O)c(O)c(O)c1,0.0475
2,N#CC(C#N)=Cc1ccc(O)c(O)c1,0.094
3,CC(C)(C)c1cc(C=C(C#N)C#N)cc(C(C)(C)C)c1O [tyrphostin 9],0.67
4,CC(C)(C)c1cc(C=C(C#N)C#N)cc(C(C)(C)C)c1O,0.357
5,CCN(CC)C(=O)N[C@H]1C[C@@H]2c3cccc4[nH]cc(c34)C[C@H]2N(C)C1.O=C(O)/C=C\C(=O)O [S(-)-terguride hydrogen maleate],0.0461
6,CC(C)[C@]12O[C@H]1[C@@H]1O[C@]13[C@]1(O[C@H]1C[C@H]1C4=C(CC[C@@]13C)C(=O)OC4)[C@@H]2O [Triptolide],0.268
7,Cl.NCCc1c[nH]c2ccc(O)cc12 [Serotonin hydrochloride],0.0685
8,C#CCN(C)[C@H](C)Cc1ccccc1.Cl [Selegiline hydrochloride],0.0621
9,C[N+]1(C)CCCC(OC(=O)C(O)(c2ccccc2)c2ccccc2)C1.[Br-] (stereo not drawn) [Mepenzolate bromide],0.0681
10,COC1=C[C@@H]2C3=C([C@@H]2C1=O)[C@@H](NC(C)=O)CCc1cc(OC)c(OC)c(OC)c13 [Lumicolchicine gamma],0.0307
11,COc1cc2c(c(OC)c1OC)-c1ccc(OC)c(=O)cc1[C@@H](NC(C)=O)CC2 [Colchicine],0.778
12,COc1cc2c(c(OC)c1OC)-c1ccc(O)c(=O)cc1[C@@H](N)CC2 [Trimethylcolchicinic acid],0.0619
13,CC(C)(O)[C@H]1O[C@H]2CC[C@@]3(C)[C@@](O)(CC[C@H]4Cc5c([nH]c6ccccc56)[C@@]43C)C2=CC1=O,0.0216
14,C/C=C(/C)C(=O)O[C@H]1C(C)=C2[C@H]([C@@H]1OC(=O)CCCCCCC)[C@@](C)(OC(C)=O)C[C@H](OC(=O)CCC)[C@@]1(O)[C@H]2OC(=O)[C@@]1(C)O,0.665
15,Cl.O[C@@H]1CCCC[C@H]1N1CCC(c2ccccc2)CC1 [L(-)-vesamicol hydrochloride],0.076
16,CC(C)N(CCC(C(N)=O)(c1ccccc1)c1ccccn1)C(C)C (stereo not drawn) [Disopyramide],0.0661
17,COc1cc2c(cc1O)[C@@H]1Cc3ccc(OC)c(O)c3CN1CC2 [Scoulerine],0.588
18,O.O.O.O=C1OC2(c3cc(Br)c([O-])cc3Oc3c2cc(Br)c([O-])[c]3[Hg][OH])c2ccccc21.[Na+].[Na+] (stereo not drawn) [Merbromin],0.957
19,CCCCC/C=C\C/C=C\C/C=C\C/C=C\CCCC(=O)NCc1ccc(O)c(OC)c1 [Arvanil],0.144
20,"CC[C@@]1(O)C(=O)OCc2c1cc1n(c2=O)Cc2cc3ccccc3nc2-1 [Camptothecine (S,+)]",0.321

row,Structure (SMILES),fraction of GFP-LC3-positive cells
1,OC[C@H]1O[C@@H](n2cnc3cc(Cl)c(Cl)cc32)C(O)[C@H]1O (stereo partly drawn),0.0687
2,C=C1[C@@H](O)C2O[C@@]3(CCC2O[C@@H]1C(O)C[C@H](C)C1O[C@@]2(CCCCO2)CC[C@H]1C)CC[C@@H](/C=C/[C@@H](C)[C@@H]1CC(C)=C[C@@]2(O[C@H](C[C@@](C)(O)C(=O)O)CCC2O)O1)O3 (stereo partly drawn) [okadaic acid],0.831
3,CCN1C[C@]2(COC)CC[C@H](O)[C@]34C1[C@H](C[C@H]23)[C@@]1(O)C[C@H](OC)[C@H]2C[C@@H]4[C@@H]1[C@H]2OC(C)=O [Condelphine],0.043
4,O=C(O)/C=C\C(=O)O.O=C(O)/C=C\C(=O)O.c1ccc2nc(N3CCNCC3)ccc2c1 [Quipazine dimaleate salt],0.041
5,C[C@H]1CCC/C=C/C2C[C@H](O)C[C@H]2[C@H](O)/C=C/C(=O)O1 (stereo partly drawn) [brefeldin A],0.0802
6,C=C1[C@@H](C)[C@H]2[C@H](Cc3ccccc3)NC(=O)[C@]23[C@H](OC(C)=O)/C=C/[C@](C)(O)C(=O)[C@@H](C)C/C=C/[C@H]3[C@@H]1O [cytochalasin D],0.411
7,CCCC[C@@H](C)[C@@H](OC(=O)C[C@@H](CC(=O)O)C(=O)O)[C@H](C[C@@H](C)C[C@H](O)CCCC[C@@H](O)C[C@H](O)[C@H](C)N)OC(=O)C[C@H](CC(=O)O)C(=O)O [Fumonisin B1],0.0462
8,CCN1C[C@]2(C)CC[C@H](O)[C@]34C1[C@H](C[C@H]23)[C@@]1(O)C[C@H](OC)[C@H]2C[C@@H]4[C@@H]1C2O (stereo partly drawn) [Karakoline],0.0388
9,CNc1ccc2oc(C[C@@H]3OC4(CC[C@@H]3C)O[C@H](C(C)C(=O)c3ccc[nH]3)[C@H](C)C[C@H]4C)nc2c1C(=O)O (stereo partly drawn),0.276
10,C=C(C)[C@H]1O[C@H]2CC[C@@]3(C)[C@@](O)(CC[C@H]4[C@@H]5OC(C)(C)[C@H]6C[C@@H]7C(=C)Cc8c(Cl)cc9[nH]c(c5c9c8[C@@]76O)[C@@]43C)[C@]23O[C@@H]3[C@H]1O,0.667
11,CN1C2CCCC1CC(=O)C2.Cl [Pseudopelletierine hydrochloride],0.111
12,CN[C@@H]1C[C@H]2O[C@@](C)([C@@H]1OC)n1c3ccccc3c3c4c(c5c6ccccc6n2c5c31)C(=O)NC4 [staurosporine],0.542
13,CCCCCCCCCCCCCCCCOC[C@H](COP(=O)([O-])OCC[N+](C)(C)C)OC(C)=O,0.0259
14,CCCCCC1OC1C/C=C\CCCCCCCC(=O)O (stereo not drawn),0.062
15,"CCCCCC1OC1C/C=C\CCCCCCCC(=O)O (stereo not drawn) [Leukotoxin B (12,13-EODE)]",0.0763
16,Cc1nccc2c1[nH]c1ccccc12.Cl [Harmane hydrochloride],0.0738
17,Cc1c2ccncc2c(C)c2c1[nH]c1ccccc12 [Ellipticine],0.984
18,O=C1C=C2C=C[C@@H]3CC2(O1)[C@H]1CCCCN31 [Securinine],0.0519
19,CC(C)(C)NCC(O)c1cc(Cl)c(N)c(Cl)c1.Cl (stereo not drawn) [Clenbuterol hydrochloride],0.0519
20,CC[C@@H](CO)NC(=O)[C@@H]1C=C2c3cccc4[nH]cc(c34)C[C@H]2N(C)C1.O=C(O)/C=C\C(=O)O [Methylergometrine maleate],0.0308

row,Structure (SMILES),fraction of GFP-LC3-positive cells
1,CC1=CC(=O)C2=C(C)C[C@H](O)[C@@H]3[C@H](OC(=O)[C@H]3C)[C@@H]12.O [Austricine],0.0585
2,Clc1ccc(C2CC3CCC2N3)cn1 (racemic) [epibatidine (+/-)],0.0633
3,N#CC(C#N)=NNc1ccc(OC(F)(F)F)cc1,0.918
4,C[C@@H]1O[C@@H](O[C@@H]2C=C3CCC4C(CC[C@]5(C)[C@@H](c6ccc(=O)oc6)CC[C@]45O)[C@@]3(C)CC2)[C@H](O)[C@H](O)[C@H]1O (stereo partly drawn) [Proscillaridin A],0.0563
5,CN1Cc2c(ccc3c2OCO3)[C@@H]2[C@H]1c1cc3c(cc1C[C@@H]2O)OCO3.O [Chelidonine (+)],0.593
6,CN1CCc2cc3c(cc2[C@H]1[C@@H]1OC(=O)c2c1ccc1c2OCO1)OCO3 [Bicuculline (+)],0.0481
7,CN1CCC2=C[C@H](O)[C@H]3OC(=O)c4cc5c(cc4[C@H]3[C@@H]21)OCO5 [Hippeastrine hydrobromide],0.0629
8,CCCCCC[C@H]1C(=O)O[C@H](C)C(NC(=O)c2cccc(NC=O)c2O)C(=O)O[C@@H](C)[C@@H]1OC(=O)CC(C)C (stereo partly drawn) [Antimycin A],0.0705
9,CC/C=C\C[C@@H](/C=C/C=C\C/C=C\C/C=C\CCCC(=O)O)OO,0.0447
10,C/C1=C/C(=O)O[C@@H]2C[C@@H](CC[C@H](C)/C=C\CC1)O[C@@](O)([C@@H]1CSC(=O)N1)C2 [Latrunculin B],0.94
11,COC1=CC(=O)OC(/C=C/c2ccccc2)C1 (racemic) [Kavain (+/-)],0.0407
12,O=c1[nH]c2ccccc2n1C1CCN(CCCC(c2ccc(F)cc2)c2ccc(F)cc2)CC1 [Pimozide],0.0546
13,"COc1ccc2c(c1OC)CN1CCc3cc4c(cc3C1C2)OCO4 (stereo not drawn) [(d,l)-Tetrahydroberberine]",0.0361
14,COc1cc([C@@H]2c3cc4c(cc3[C@H](O)[C@H]3COC(=O)[C@H]23)OCO4)cc(OC)c1OC [Podophyllotoxin],0.682
15,COc1ccc2c(c1OC)C(=O)O[C@@H]2[C@H]1c2cc3c(cc2CCN1C)OCO3.Cl [Hydrastine hydrochloride],0.0565
16,"CCCCC/C=C\C/C=C\C/C=C\C/C=C\CCCC(=O)NCCO [Anandamide (20:4, n-6)]",0.0367
17,CCCCC/C=C\C/C=C\C/C=C\C/C=C\CCCC(=O)NCCO,0.0573
18,COC(=O)[C@@]1(O)C[C@@H]2O[C@@]1(C)n1c3ccccc3c3c4c(c5c6ccccc6n2c5c31)C(=O)NC4,0.16
